Experimental data published in PubChem BioAssay (NCI).
This is part of a sample that, as a whole, favours compounds with a hit. Of some 79,000 tested, about 15% had one in any assay. The source made the active and inactive calls. No stated cut-off is given here; in the data, active means growth inhibition above about 70%; inactive means the rest.

Tests used:
[1] = NCI Yeast Anticancer Drug Screen. Data for the rad52 strain (AID 147);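 further: 0% = growth of vehicle-treated control cultures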; settings: S. cerevisiae rad52 mutant growth inhibition, hits give high values
Procedure, shortened: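 Compounds are applied to a genetically defined yeast strain lacking normal DNA damage repair, and inhibition of growth is expressed relative to cultures given vehicle only.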

[2] = NCI Yeast Anticancer Drug Screen. Data for the rad50EPP+ strain (AID 151);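 further: 0% = growth of vehicle-treated control cultures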; settings: S. cerevisiae rad50 mutant strain, hits give high values
Procedure, shortened: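 Compounds were applied to the rad50EPP+ yeast strain, which bears a defined DNA repair alteration, and growth inhibition was determined relative to vehicle-treated cultures.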

[3] = NCI Yeast Anticancer Drug Screen. Data for the mgt1 strain (AID 153); settings: S. cerevisiae mgt1 mutant growth inhibition, hits give high values
Procedure, shortened: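 Strain: mgt1 yeast, one of a set carrying defined DNA damage repair or cell cycle control alterations. Compound-treated growth compared with vehicle.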

[4] = NCI Yeast Anticancer Drug Screen. Data for the rad50 strain (AID 155);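 further: 0% = growth of vehicle-only cultures of the same strain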; settings: S. cerevisiae rad50 strain growth inhibition, hits give high values
Procedure, shortened: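 Cells are treated with compound, grown, and their growth is then scored against vehicle-only cultures of the same repair-deficient yeast strain.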

[5] = NCI Yeast Anticancer Drug Screen. Data for the mec2-1 strain (AID 157); settings: S. cerevisiae mec2-1 strain, hits give high values
Procedure, shortened: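 Strain: mec2-1 (DNA repair/cell cycle alteration). Compound exposure, then growth measured; inhibition expressed relative to vehicle.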

[6] = NCI Yeast Anticancer Drug Screen. Data for the rad14 strain (AID 159);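 further: 0% = growth of vehicle-treated control cultures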; settings: S. cerevisiae rad14 strain growth inhibition, hits give high values
Procedure, shortened: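 Readout: yeast growth inhibition, referenced to vehicle-only cultures. Strain bears a defined alteration in DNA damage repair.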

[7] = NCI Yeast Anticancer Drug Screen. Data for the sgs1 mgt1 strain (AID 161);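 further: 0% = growth of cultures given vehicle only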; settings: S. cerevisiae sgs1 mgt1 strain, hits give high values
Procedure, shortened: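 Inhibition of yeast growth, normalised to vehicle-treated controls, is reported for a strain bearing genetic alterations in DNA damage repair.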

[8] = NCI Yeast Anticancer Drug Screen. Data for the CLN2oe strain (AID 163);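 further: 0% = growth of vehicle-only control cultures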; settings: S. cerevisiae CLN2oe strain, hits give high values
Procedure, shortened: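 Growth of a genetically modified yeast strain is measured after compound exposure and compared with cultures given vehicle alone.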

[9] = NCI Yeast Anticancer Drug Screen. Data for the cln2 rad14 strain (AID 165);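 further: 0% = growth equal to vehicle treated cultures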; settings: S. cerevisiae cln2 rad14 strain, hits give high values
Procedure, shortened: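 Compounds are applied to the cln2 rad14 yeast strain, and growth is then compared with that of vehicle-treated cultures to give inhibition.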

[10] = NCI Yeast Anticancer Drug Screen. Data for the wt2 strain (AID 169);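 further: 0% = growth of vehicle-treated yeast cultures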; settings: S. cerevisiae wt2 strain growth inhibition, hits give high values
Procedure, shortened: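 This strain belongs to a panel of yeast strains with defined genetic alterations in DNA damage repair or cell cycle control. Compounds are applied, and growth inhibition is measured against vehicle-treated cultures.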

[11] = NCI Yeast Anticancer Drug Screen. Data for the mlh1 strain (AID 171);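 further: 0% = growth of vehicle-treated control cultures of the same strain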; settings: S. cerevisiae mlh1 strain growth inhibition, hits give high values
Procedure, shortened: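 Growth of the mutant yeast strain after compound exposure, expressed as inhibition relative to vehicle-only controls.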

[12] = NCI Yeast Anticancer Drug Screen. Data for the sgs1 strain (AID 173);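 further: 0% = growth of vehicle-only control cultures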; settings: S. cerevisiae sgs1 mutant, hits give high values
Procedure, shortened: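 Growth of a yeast strain bearing a defined genetic alteration is measured after compound treatment. Inhibition is expressed relative to vehicle-only controls.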

[13] = NCI Yeast Anticancer Drug Screen. Data for the mlh1 rad18 strain (AID 175); settings: S. cerevisiae mlh1 rad18 strain growth inhibition, hits give high values
Procedure, shortened: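 Read-out is yeast growth inhibition, calculated against vehicle-only controls. The compound was applied to a strain engineered with DNA damage repair alterations.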

[14] = NCI Yeast Anticancer Drug Screen. Data for the rad18 strain (AID 177); settings: S. cerevisiae rad18 mutant growth inhibition, hits give high values
Procedure, shortened: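 Growth of the mutant yeast strain after compound exposure, normalised to vehicle-only cultures.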

[15] = NCI Yeast Anticancer Drug Screen. Data for the bub3 strain (AID 167); settings: S. cerevisiae bub3 mutant strain, hits give high values
Procedure, shortened: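 Part of a panel of yeast mutants defective in DNA damage repair or cell cycle regulation. Each strain is grown with compound, and inhibition is calculated relative to solvent-treated cultures.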

[16] = NCI Yeast Anticancer Drug Screen. Data for the wt1 strain (AID 149);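 further: 0% = growth of vehicle-treated wt1 cultures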; settings: S. cerevisiae wt1 strain (SPY 50644) growth inhibition, hits give high values
Procedure, shortened: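 The wt1 strain was treated with compounds, and growth was compared with vehicle-treated cultures to give inhibition.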

[17] = at 5.0 µM (retest, dose inferred, filed as 0.5)
[18] = at 50.0 µM (retest, dose inferred, filed as 5.0)

Measured: growth inhibition

CC1CCN(CCC(=O)c2ccc(Cl)cc2)CC1
inactive: [1]; at 1.2 µM 4% | [1]; at 3.7 µM 8% | [1]; at 11.0 µM 28% | [1]; at 33.0 µM 41% | [1]; at 100.0 µM 53% | [2]; at 1.2 µM -1% | [2]; at 3.7 µM -1% | [2]; at 11.0 µM -1% | [2]; at 33.0 µM -2% | [2]; at 100.0 µM -7% | [3]; at 1.2 µM -1% | [3]; at 3.7 µM 4% | [3]; at 11.0 µM 20% | [3]; at 33.0 µM 35% | [3]; at 100.0 µM 52% | [4]; at 1.2 µM 12% | [4]; at 3.7 µM 19% | [4]; [17] 5% | [4]; at 11.0 µM 32% | [4]; at 33.0 µM 52% | [4]; [18] 36% | [4]; at 100.0 µM 56% | [5]; at 1.2 µM 0% | [5]; at 3.7 µM 1% | [5]; [17] 9% | [5]; at 11.0 µM 3% | [5]; at 33.0 µM 17% | [5]; [18] 37% | [5]; at 50.0 µM 29.1% | [5]; at 100.0 µM 27% | [6]; at 1.2 µM 19% | [6]; at 3.7 µM 36% | [6]; at 11.0 µM 33% | [6]; at 33.0 µM 39% | [6]; at 100.0 µM 45% | [7]; [17] 16% | [7]; [18] 50% | [8]; at 1.2 µM 8% | [8]; at 3.7 µM 17% | [8]; at 11.0 µM 36% | [8]; at 33.0 µM 49% | [8]; at 100.0 µM 55% | [9]; [17] 14% | [9]; [18] 45% | [10]; at 1.2 µM 0% | [10]; at 3.7 µM 1% | [10]; at 11.0 µM 18% | [10]; at 33.0 µM 5% | [10]; at 100.0 µM 21% | [11]; at 1.2 µM 2% | [11]; at 3.7 µM 14% | [11]; at 11.0 µM 26% | [11]; at 33.0 µM 26% | [11]; at 100.0 µM 40% | [12]; at 1.2 µM 5% | [12]; at 3.7 µM 32% | [12]; at 11.0 µM 45% | [12]; at 33.0 µM 62% | [12]; at 100.0 µM 66% | [13]; [17] 21% | [13]; [18] 52% | [13]; at 50.0 µM 58.1% | [14]; at 1.2 µM 5% | [14]; at 3.7 µM 18% | [14]; at 11.0 µM 17% | [14]; at 33.0 µM 28% | [14]; at 100.0 µM 42%
active: [4]; at 50.0 µM 77.5% | [7]; at 50.0 µM 75.5% | [9]; at 50.0 µM 73.6%

Cc1ccc(-c2ccc(Nc3c4ccccc4nc4ccccc34)cc2)cn1
inactive: [1]; at 1.2 µM 6% | [1]; at 3.7 µM 48% | [2]; at 1.2 µM 22% | [2]; at 3.7 µM 44% | [4]; at 1.2 µM 15% | [4]; at 3.7 µM 60% | [5]; at 1.2 µM -20% | [5]; at 3.7 µM -25% | [5]; [17] 9% | [5]; at 11.0 µM 11% | [6]; at 1.2 µM -27% | [6]; at 3.7 µM -19% | [6]; at 11.0 µM -4% | [6]; at 100.0 µM 59% | [7]; [17] 8% | [8]; at 1.2 µM 15% | [8]; at 3.7 µM 19% | [8]; at 11.0 µM 29% | [9]; [17] 37% | [9]; at 50.0 µM 58.6% | [15]; at 1.2 µM -5% | [15]; at 3.7 µM -45% | [15]; [17] 5% | [15]; at 11.0 µM -12% | [15]; at 50.0 µM 25.5% | [15]; at 100.0 µM 36% | [10]; at 1.2 µM -14% | [10]; at 3.7 µM 2% | [10]; at 11.0 µM 22% | [10]; at 100.0 µM 39% | [11]; at 1.2 µM 5% | [11]; at 3.7 µM 2% | [11]; at 11.0 µM 18% | [12]; at 1.2 µM 3% | [12]; at 3.7 µM 6% | [12]; at 11.0 µM 44% | [13]; [17] 16% | [14]; at 1.2 µM 0% | [14]; at 3.7 µM -10% | [14]; at 11.0 µM 12%
active: [1]; at 11.0 µM 90% | [1]; at 33.0 µM 95% | [1]; at 100.0 µM 92% | [2]; at 11.0 µM 85% | [2]; at 33.0 µM 95% | [2]; at 100.0 µM 95% | [4]; [17] 81% | [4]; at 11.0 µM 90% | [4]; at 33.0 µM 93% | [4]; [18] 97% | [4]; at 50.0 µM 97% | [4]; at 100.0 µM 88% | [5]; at 33.0 µM 86% | [5]; [18] 98% | [5]; at 50.0 µM 90.4% | [5]; at 100.0 µM 84% | [6]; at 33.0 µM 75% | [7]; [18] 75% | [7]; at 50.0 µM 80.2% | [8]; at 33.0 µM 85% | [8]; at 100.0 µM 73% | [9]; [18] 70% | [15]; at 33.0 µM 79% | [15]; [18] 84% | [10]; at 33.0 µM 92% | [11]; at 33.0 µM 88% | [11]; at 100.0 µM 72% | [12]; at 33.0 µM 94% | [12]; at 100.0 µM 88% | [13]; [18] 89% | [13]; at 50.0 µM 90.1% | [14]; at 33.0 µM 89% | [14]; at 100.0 µM 86%

CC(C)(Br)C(=O)/C=C/c1ccc(Cl)c(Cl)c1
inactive: [16]; at 1.2 µM -2% | [16]; at 3.7 µM -1% | [16]; at 11.0 µM -3% | [16]; at 33.0 µM 0% | [16]; at 100.0 µM 1% | [2]; at 1.2 µM 4% | [2]; at 3.7 µM 3% | [2]; at 11.0 µM 3% | [2]; at 33.0 µM 3% | [2]; at 100.0 µM 3% | [4]; at 1.2 µM 4% | [4]; at 3.7 µM 3% | [4]; [17] 17% | [4]; at 11.0 µM 1% | [4]; at 33.0 µM 4% | [4]; [18] 64% | [4]; at 100.0 µM 4% | [6]; at 1.2 µM 4% | [6]; at 3.7 µM 2% | [6]; at 11.0 µM 1% | [6]; at 33.0 µM 2% | [6]; at 100.0 µM 3% | [7]; [17] 33% | [9]; [17] 7% | [9]; [18] 28% | [9]; at 50.0 µM 52% | [15]; at 1.2 µM -2% | [15]; at 3.7 µM -3% | [15]; [17] 7% | [15]; at 11.0 µM -2% | [15]; at 33.0 µM -1% | [15]; [18] 56% | [15]; at 100.0 µM -2% | [10]; at 1.2 µM -5% | [10]; at 3.7 µM -10% | [10]; at 11.0 µM -12% | [10]; at 33.0 µM -10% | [10]; at 100.0 µM -8% | [11]; at 1.2 µM -2% | [11]; at 3.7 µM -1% | [11]; at 11.0 µM -2% | [11]; at 33.0 µM 1% | [11]; at 100.0 µM 3% | [12]; at 1.2 µM -1% | [12]; at 3.7 µM -3% | [12]; at 11.0 µM 12% | [12]; at 33.0 µM 7% | [12]; at 100.0 µM 17% | [14]; at 1.2 µM 3% | [14]; at 3.7 µM 6% | [14]; at 11.0 µM 3% | [14]; at 33.0 µM 7% | [14]; at 100.0 µM 50%
active: [4]; at 50.0 µM 87.4% | [7]; [18] 77% | [7]; at 50.0 µM 85.8% | [15]; at 50.0 µM 78.9%
